IkB sig inh: inhibitors of IkB signaling in ABC-DLBCL cells. ABC-DLBCL IkBa-CBG/CBR dual luciferase ratio, 4 h; response scale: scaled: untreated 0%, proteasome inhibitor 100%. Potency, µM (doses to about 57.1 µM), inactives show at the top dose IkBa stabilization activation. 110,000 compounds, 0.04% hits; active = well fitted curve in the direction sought with a large enough effect in the signal ratio, not every such curve was filed as active; inconclusive = small, poorly fitted or top-dose-only effect, or a change in a side signal; the % refers to the signal ratio;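 also: the direction sought is a rising ratio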
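Curves were fitted separately to fusion (green), unfused (red) and ratio luminescence, then classed by r2, magnitude and activity. Cells: OCI-Ly3, 4 h compound plus doxycycline at 37C; 10 uM MG-132 defined full response.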
CRE-bla Fsk: CRE-bla signaling modulation under forskolin stimulation | CHO CRE-bla reporter (cAMP response element driving beta-lactamase), forskolin EC10, beta-lactamase ratio | Potency, µM (top dose mostly 38.2 µM), for the others: at the highest dose activity change, negative = inhibition, actives largely listed as activators | 71,000 compounds, 2.5% hits | AID 662; active = well fitted activation curve with a large enough effect in the signal ratio, with a control signal flat, not every such curve was filed as active; inconclusive = small, poorly fitted or top-dose-only effect, or effect the other way, or a change in a side signal; the % refers to the signal ratio; also: % of control where 0% means no effect
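Titrated compounds plus EC10 NKH 477 on CHO CRE-bla cells, 3 h, 37 °C. CCF4, 2 h RT. Ratio 460/530 nm → AC50.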
ERK AVP inh: blocks ERK signaling stimulated by vasopressin; HEK293-V1b, vasopressin-stimulated pERK AlphaScreen; Potency, µM (doses to about 57.5 µM), without a hit: at the top dose activity, negative = inhibition, most hits filed as inhibitors; 72,000 compounds, 0.99% hits; AID 995; also: % is scaled to controls: 0 for no effect and ±100 for the full control effect; nearly all actives have a fitted effect of over 55% in size
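HEK293 cells stably expressing V1b receptor, preincubated 30 min at 37 °C with compound, then stimulated 5 min with 25 nM vasopressin. Phospho-ERK by AlphaScreen SureFire after 5 h RT; normalized to DMSO and vasopressin; AC50 by Hill fit.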
Imprint erasure: induces erasure of genomic imprints in mouse ES cells; mouse ES Peg3-LacZ reporter, beta-gal luminescence, 40 h; Potency, µM (series often up to 60.7 µM), inactives show at the top dose activity change, positive = activation, actives largely listed as activators; 110,000 compounds, 0.02% hits; AID 1948
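Each well holds 300 Peg3LacZ-Neo (maternal) female ES cells incubated 40 h at 37C, 5% CO2. LacZ is measured by BetaGlo luminescence, with AC50 and maximum efficacy derived from dose-response curves.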
Starred values were filed as active, the others as inactive; ? = inconclusive; / = not tested or not shown; ! = not active in a repeat; [ ] = dose if it differs, or a comment. This is one part of a sample in which hits are shown more often than they occur. Unless noted, calls follow the shape of the dose curve; as a rule, active = well fitted curve in the direction sought with a large enough effect; inconclusive = small, poorly fitted or top-dose-only effect, or another doubt; inactive = no such curve, though single readings can be large; an effect the other way counts as inactive or inconclusive. Potency is read from the fitted curve at half-maximal effect.

SMILES	IkB sig inh	CRE-bla Fsk	ERK AVP inh	Imprint erasure
CN(C)C(=O)c1ccc(-c2nc(NCc3cccnc3)c3ccccc3n2)cc1	-10%[11.4 µM]	1.6µM*	-7%	-27%
c1ccc(-c2c3ccccc3nc3[nH]c4ccccc4c23)cc1	/	?	11%	-22%
Nc1nc(Nc2ccccc2)nc2ccccc12	?	-6%	13µM*	-87%
Oc1c(C(c2ccccc2)N2CCc3ccccc3C2)sc2ncnn12 (stereo not drawn)	0%	?	/	-6%
Cc1nc(Nc2ccncc2)c2oc3ccccc3c2n1	?	13%	-21%	-23%
N=c1c(C(=O)NCC2CCCO2)cc2c(=O)n3ccccc3nc2n1Cc1cccnc1 (stereo not drawn)	-1%	13µM*	-27%	-4%
CCCCC(=O)Nc1ccc(N2CCN(C(=O)CC)CC2)cc1	8%	9%	25µM*	-22%
COc1cc(C(=O)OCC(=O)c2cc(C)n(C)c2C)cc(OC)c1OC	2%	2.5µM*	?	-6%
Cc1ccccc1-n1c(SCc2ccccn2)nc2n[nH]c(C)c2c1=N	?	1.3µM*	-14%	-22%
CCCCC/C=C\C/C=C\C/C=C\C/C=C\CCCC(=O)C(F)(F)F	/	/	/	-11%
CCOC(=O)c1cccc(NC(=O)CSc2nc3ccccc3c(=O)n2CCOC)c1	1%	3.2µM*	?	-18%
COC(=O)c1ccccc1NC(=O)c1cnn2c(C(F)F)cc(C3CC3)nc12	-1%	3.2µM*	3%	-8%
O=C(COC(=O)CCCc1c[nH]c2ccccc12)Nc1ccc2c(c1)OCO2	2%	?	40µM*	-2%
Cc1c(C(=O)OCc2ccccc2)[nH]c2c1C(=O)CC(c1ccc(N(C)C)cc1)C2 (stereo not drawn)	3%	/	/	-9%[10.9 µM]
CNc1ncnc(Sc2nc(N)nc3nc[nH]c23)c1[N+](=O)[O-]	5%[11.4 µM]	-15%[7.6 µM]	6%[11.5 µM]	-22%[10.9 µM]
Cc1cc(S(=O)(=O)NCc2ccco2)c(C)s1	-1%	1%	-9%	-15%
O=C1[C@H]2[C@H]3[C@H](O)[C@H](O)C/C(=N/OC[C@@H](O)COCc4ccco4)[C@H]3CC[C@@H]2C(=O)N1Cc1ccc2c(c1)OCO2	/	/	15%[11.5 µM]	/
CCSc1nnc(NC(=O)CSc2nnc(Cc3cccn3C)n2CCc2ccccc2)s1	1%	-7%	3%	-11%
CCOC(=O)c1c(NC(=O)c2ccc(S(=O)(=O)N3CCOCC3)cc2)sc2c1CCN(C)C2	-4%	16µM*	-25%	-29%
COc1ccc(C2CC(=O)c3cnc(NC(=O)c4ccccc4OC)nc3C2)c(OC)c1 (stereo not drawn)	-2%	?	10µM*	-12%
Cc1cnc(CNc2nc(-c3ccc(C(=O)N(C)C)cc3)nc3ccccc23)cn1	-4%[11.4 µM]	7.9µM*	1%	-26%
OCc1nc2ccccc2n1CC(O)Cn1ccc2ccccc21 (stereo not drawn)	?	-7%	16µM*	-8%
O=C(NCCc1ccccc1)c1cnn2c(C(F)F)cc(C3CC3)nc12	-3%	?	-7%	-5%
COC1=CC(=O)C[C@@H](C)[C@@]12Oc1c(Cl)c(OC)cc(OC)c1C2=O	2%[11.4 µM]	-10%	/	/
CC(C)c1ccccc1N1CC(C(=O)O)CC1=O (stereo not drawn)	9%	?	-1%	-3%
SMILES	IkB sig inh	CRE-bla Fsk	ERK AVP inh	Imprint erasure
Cc1nn2c(=O)cc(CSc3nc4ccccc4[nH]3)nc2s1	-2%	4µM*	12%	-12%
NC(N)=NC(N)=Nc1c(F)c(F)c(F)c(F)c1F	2%[11.4 µM]	8%[7.6 µM]	-10%[11.5 µM]	-31%[10.9 µM]
Cc1cc(NC(=O)C2CCC2)n(-c2ccccn2)n1	0%	3.2µM*	-9%	-20%
Cc1c(C(=O)NCc2ccccc2)oc2c1-c1[nH]ncc1CC2	1%	/	/	-4%[10.9 µM]
CCC(=O)Nc1cccc(-c2cn3ccsc3n2)c1	0%	5%	-9%	-8%
c1ccc2[nH]c(CN3CCN(c4ncnc5c4oc4ccccc45)CC3)nc2c1	?	?	13µM*	-20%
Cc1cc(C)c2cc(C#N)c(N3CCCC3)nc2c1	-1%	13µM*	-7%	-6%
CC(C)[C@H]1C(=O)C(C(N)=O)=C(O)[C@]2(O)C(=O)C3=C(O)c4c(O)ccc(N(C)C)c4C[C@H]3C[C@@H]12	0%	7%	-8%	/
CCOC(=O)c1c2n(c3c(NCc4ccccc4)ncnc13)CCCC2	-1%	13µM*	-16%	-11%
Cc1nc2cnc(Oc3cccc(Cl)c3)nc2n(CCc2ccccc2)c1=O	-1%[11.4 µM]	?	17%	/
c1coc(CSCc2cn3cccnc3n2)c1	0%	-4%	14%	-10%
COC(=O)c1ccc(CSc2nc(C)nc3sc(C)c(C)c23)o1	?	0.79µM*	0%	-24%
COC(=O)c1oc2ccc(Br)cc2c1NC(=O)CCN1CCOCC1	1%	6%	-27%	0%
CC(=O)COc1ccc2c3c(c(=O)oc2c1C)CCCCC3	-3%	2µM*	?	-12%
Cc1cc(=O)oc2c(O)c(O)ccc12	/	/	-18%	-66%
COc1ccc(C2=Nn3c(nnc3-c3ccc(OC)cc3)SC2)cc1	4%	13µM*	10µM*	-21%
COc1ccc(CNc2cc(-c3ccccc3C)ncn2)c(OC)c1	3%[11.4 µM]	?	13µM*	-18%
COc1ccc(CCNc2ncnc3c2oc2ccccc23)cc1OC	?	?	32µM*	-21%
Cc1ccc(S(=O)(=O)Nc2cccc(-c3cn4ccsc4n3)c2)cc1	?	?	-17%	-25%
COc1ncc2nc(-c3ccc(F)cc3)c(=O)n(C)c2n1	-1%[11.4 µM]	?	4%	0%
CCCn1nc(NC(=O)c2ccncc2)c2cc3ccccc3nc21	?	4µM*	-29%	-4%
COc1cccc(-c2nc(NCc3ccccc3)c3ccccc3n2)c1	7%[11.4 µM]	-14%	?	-16%
CC(=O)O[C@H]1CC[C@@]2(C)[C@@H](CC[C@@]3(C)[C@H]2C(=O)C=C2[C@H]4C[C@](C)(C(=O)OCCN5CCCCC5)CC[C@]4(C)CC[C@@]23C)C1(C)C	2%[11.4 µM]	?	/	/
Cc1nc2cnc(N3CCOCC3)nc2n(CCc2ccccc2)c1=O	0%[11.4 µM]	13µM*	?	-7%
CCn1c2ccccc2c2nc3ccccc3nc21	-5%	2µM*	-8%	-13%
SMILES	IkB sig inh	CRE-bla Fsk	ERK AVP inh	Imprint erasure
N[C@@H](Cc1c[nH]c2ccccc12)C(=O)NCC(=O)O	0%[11.4 µM]	-13%	/	/
Nc1ccc2cc3ccccc3cc2c1	3.2µM*	?	-18%	-11%
CCCOc1ccccc1C1CC(=O)Nc2cc3c(cc21)OCCO3 (stereo not drawn)	?	6.3µM*	?	-23%
CC/C=C\CC[C@H](OC(=O)c1ccc(Br)cc1)C1=CCCCC1=O	/	/	-3%[11.5 µM]	/
CCOC(=O)c1sc2nc(N3CCOCC3)c3c(c2c1N)CCC3	1%	10µM*	?	-14%
C[C@@H](C(=O)O)c1ccc(C[C@@H]2CCCC2=O)cc1	?	-4%	14%	/
O=c1c(-c2ccccc2)nc2cnc(N3CCOCC3)nc2n1C1CC1	-1%[11.4 µM]	?	-1%	?
Cc1nn(-c2ccccc2)c2sc(C(=O)N3CCOCC3)cc12	0%	4µM*	3%	-8%

From PubChem
